{
  "source": "PubChem BioAssay (NCATS)",
  "note": "Inconclusive results are not listed. Where a call stands in place of a potency, no number is given. Activity calls are given as the source filed them. Calls follow the shape of the dose curve; as a rule, active = well fitted inhibition curve with a large enough effect; inconclusive = small, poorly fitted or top-dose-only effect; inactive = no such curve, though single readings can be large or run the other way. Potency is read from the fitted curve at half-maximal effect.",
  "data": [
    {"assay": "BET inhibitor-based combinations targeting novel dependencies in MECOM-rearranged (r) AML: UCSD-AML1 cell line (AID 2202235); also: nearly all actives have a fitted effect of over 40% in size", "details": "UCSD-AML1 AML cells viability, CellTiter-Glo, 48 h; series mostly up to 46 µM", "excerpt": "Ecotropic viral insertion site 1 (EVI1) is located on chromosome 3q26.2 as part of the MECOM (MDS and EVI1 complex) locus. Under normal hematopoiesis, EVI1 is a regulator of hematopoietic stem cell maintenance and self-renewal and EVI1 levels decrease as the cells differentiate. In approximately 5-10% of de novo acute myeloid leukemia (AML) EVI1 is aberrantly expressed, including Chromosomal inv(3)(q21;q26.2) or t(3;3)(q21;q26.2) alterations (MECOM-r) that account for about 50% of AML with EVI1 overexpression 31. AMLs with high levels of EVI1 have a poor prognosis and an overall survival time averaging between 10-14 months. EVI1 overexpression confers resistance in leukemia cells, highlighting the need to develop new targeted therapies for EVI1 overexpressing AMLs. Here, we performed an unbiased chemical drug screening by evaluating the single agent activity of a collection of 2,480 oncology-focused, approved and investigational drugs (NCATS Mechanism Interrogation Plates, MIPE v5.0) against a panel of seven AML cell lines. These included four MECOM-r cell-lines (AML-191, AML-194, UCSD-AML1 and HNT-34) and three non-MECOM-r AMLs (MV4-11, OCI-AML3 and SET-2). Exploiting the mechanistic redundancy built in the library, we identified target-level sensitivities in MECOM-r AML cells and relative activity as compared to other AML subtypes.\nA collection of 2480 mechanistically annotated dugs (MIPE v5.0) was used to screen four 3q26.2 rearranged AML cell lines and three non-3q26.2 rearranged AML cell lines. This library purposely exploits redundancy by including multiple inhibitors of key onco-targets, while simultaneously encompassing mechanistic diversity, targeting more than 800 distinct mechanisms of action. Briefly, cells were seeded in 5 uL of growth media using a Multidrop Combi dispenser into 1536 well white polystyrene tissue culture treated plates (Corning) at a density of 500cells/well. For each cell-line, for each of the 2480 drugs in MIPE v5.0 library, an 11-point dose curve was generated via a 1536 pin-tool. Plates were incubated for 48 hr at standard incubator conditions, covered by a stainless steel gasketed lid to prevent evaporation. Cell viability was determined by luminescence based, Cell Titer Glo assay (Promega). In detail, 3 uL of Cell Titer Glo were added to each well and plates were incubated at room temperature for 15 min with a stainless-steel lid in place. Luminescence readings were taken using a Viewlux (PerkinElmer) with a 2 s exposure time per plate. Compound dose-response curves were normalized to DMSO and empty well controls on each plate. Quantitative drug activity data from dose-response curves was determined utilizing area Under the Curve (AUC) and Z-transformed AUC (Z-AUC, a mean-centering transformation applied to each individual cell-line screened).", "values": [
      {"smiles": "NCCCC(O)(P(=O)(O)O)P(=O)(O)O", "Potency": "inactive"},
      {"smiles": "CCCc1nc2c(C)cc(-c3nc4ccccc4n3C)cc2n1Cc1ccc(-c2ccccc2C(=O)O)cc1", "Potency": "inactive"},
      {"smiles": "OC(c1ccc(-c2ccc(CN3CCN(Cc4ccncc4)CC3)cc2)c(F)c1)(C(F)(F)F)C(F)(F)F", "Potency": "inactive"},
      {"smiles": "CCOc1ccc(Nc2nc(-c3c(C)nc4ccccn34)cs2)cc1", "Potency": "93.4 nM (active)"},
      {"smiles": "O=C1CCc2cc(OCCCCc3nnnn3C3CCCCC3)ccc2N1", "Potency": "inactive"},
      {"smiles": "CC(C)Oc1ccc2c(=O)c(-c3ccccc3)coc2c1", "Potency": "inactive"},
      {"smiles": "COc1ccc(CC2=NN3C([C@@H](CCc4ccccc4)[C@@H](C)O)=NC(C)C3C(=O)N2)cc1OC", "note": "(stereo not given in full)", "Potency": "inactive"},
      {"smiles": "Cc1cc(O)c(-c2ccc([C@@H](C)CN(C)C)cc2)c2c1[nH]c(=O)c1sccc12", "Potency": "93.4 nM (active)"},
      {"smiles": "Clc1ccc(C(Cn2ccnc2)OCc2ccc(Sc3ccccc3)cc2)c(Cl)c1", "note": "(stereo not given)", "Potency": "20900 nM (active)"},
      {"smiles": "Cc1c(NC(=O)c2cc3c(s2)CCCC3)cccc1-c1cn(C)c(=O)c(Nc2ccc(C3C(=O)N(C)CCN3C)cc2)n1", "note": "(stereo not given)", "Potency": "inactive"},
      {"smiles": "O=C(/C=C\\n1cnc(-c2cc(C(F)(F)F)cc(C(F)(F)F)c2)n1)NNc1cnccn1", "Potency": "372 nM (active)"},
      {"smiles": "C[C@@H](c1ccc2nccn2c1)n1nnc2ncc(-c3cnn(C)c3)nc21", "Potency": "inactive"},
      {"smiles": "COC1CCC(N(C(=O)C2CCC(C)CC2)c2cc(C3=CCCCC3)sc2C(=O)O)CC1", "note": "(stereo not given)", "Potency": "inactive"},
      {"smiles": "CCOC(=O)[C@H](CCc1ccccc1)N[C@@H](C)C(=O)N1[C@H](C(=O)O)C[C@@H]2CCC[C@@H]21", "Potency": "inactive"},
      {"smiles": "COc1ccc(C=Cc2cc(OC)c(OC)c(OC)c2)cc1NC(=O)[C@H](N)CO", "Potency": "372 nM (active)"},
      {"smiles": "CC1=C(CC(=O)O)c2cc(F)ccc2C1=Cc1ccc(S(C)=O)cc1", "note": "(stereo not given)", "Potency": "inactive"},
      {"smiles": "CCOC(=O)C1=C[C@@H](OC(CC)CC)[C@H](NC(C)=O)[C@@H](N)C1", "Potency": "inactive"},
      {"smiles": "CC(O)c1cc(C(=O)N[C@@H](C)Cn2ccc(-c3ccc(C#N)c(Cl)c3)n2)n[nH]1", "note": "(stereo not given in full)", "Potency": "inactive"},
      {"smiles": "CCCCC(F)(F)[C@@]1(O)CC[C@H]2[C@H](CC(=O)[C@@H]2CCCCCCC(=O)O)O1", "Potency": "inactive"},
      {"smiles": "CC(C(=O)O)c1ccc2c(c1)CC(=O)c1ccccc1S2", "note": "(stereo not given)", "Potency": "inactive"},
      {"smiles": "CC1COc2c(N3CCN(C)CC3)c(F)cc3c(=O)c(C(=O)O)cn1c23", "note": "(stereo not given)", "Potency": "inactive"},
      {"smiles": "COc1cc([C@@H]2c3cc4c(cc3[C@H](O)[C@H]3COC(=O)[C@@H]23)OCO4)cc(OC)c1OC", "Potency": "468 nM (active)"},
      {"smiles": "C=C1c2cccc(O)c2C(O)=C2C(=O)[C@@]3(O)C(O)=C(C(N)=O)C(=O)[C@@H](N(C)C)[C@@H]3[C@@H](O)[C@H]12", "Potency": "inactive"},
      {"smiles": "C[C@]12CC[C@@H]3c4ccc(O)cc4C[C@@H](CCCCCCCCCS(=O)CCCC(F)(F)C(F)(F)F)[C@H]3[C@H]1CC[C@H]2O", "note": "(stereo not given in full)", "Potency": "inactive"},
      {"smiles": "CN1CCC(=C2c3ccccc3C=Cc3ccccc32)CC1", "Potency": "inactive"},
      {"smiles": "CCc1cccc2c3c([nH]c12)[C@@](CC)(CC(=O)O)OCC3", "Potency": "inactive"},
      {"smiles": "Fc1ccc(Cl)cc1-c1nc(Nc2ccncc2)c2nccnc2n1", "Potency": "inactive"},
      {"smiles": "COc1ccc2nc3n[nH]c(C)c3c(NCCOCCO)c2c1", "Potency": "inactive"},
      {"smiles": "C#Cc1cccc(Nc2ncnc3cc(OC)c(OCCCCCCC(=O)NO)cc23)c1", "Potency": "1180 nM (active)"},
      {"smiles": "CC#C[C@@H](CC(=O)O)c1ccc(OCc2cccc(-c3ccc(C(F)(F)F)cc3)c2)cc1", "Potency": "inactive"},
      {"smiles": "CN(C)c1ccc(C(=C2C=CC(=[N+](C)C)C=C2)c2ccc(N(C)C)cc2)cc1", "Potency": "1050 nM (active)"},
      {"smiles": "C[C@@H](Oc1cc(-n2cnc3ccc(CN4CCN(C)CC4)cc32)sc1C(N)=O)c1ccccc1C(F)(F)F", "Potency": "118 nM (active)"},
      {"smiles": "CN(C)C(=O)c1cc2cnc(Nc3ccc(N4CCNCC4)cn3)nc2n1C1CCCC1", "Potency": "inactive"},
      {"smiles": "Cc1c(C)c2c(c(C)c1O)CCC(C)(COc1ccc(CC3SC(=O)NC3=O)cc1)O2", "note": "(stereo not given)", "Potency": "inactive"},
      {"smiles": "Cc1[nH]nc(C(F)(F)F)c1Cc1sc2c(c1C(=O)N1C[C@](C)(O)CO1)c(=O)n(C)c(=O)n2C(C)C", "Potency": "inactive"},
      {"smiles": "CC[C@]12C=CCN3CC[C@@]4(c5cc([C@@]6(C(=O)OC)C[C@H]7C[C@@H](C(C)(F)F)CN(Cc8c6[nH]c6ccccc86)C7)c(OC)cc5N(C)[C@H]4[C@@](O)(C(=O)OC)[C@@H]1OC(C)=O)[C@@H]32", "Potency": "139 nM (active)"},
      {"smiles": "CC[N+](CC)(CC)CCOc1cccc(OCC[N+](CC)(CC)CC)c1OCC[N+](CC)(CC)CC", "Potency": "inactive"},
      {"smiles": "O=C1CSC(=O)N1C(CCc1ccncc1)COc1ccc(-c2cccc([N+](=O)[O-])c2)cc1", "note": "(stereo not given)", "Potency": "inactive"},
      {"smiles": "CCN1CCCC1CNC(=O)c1cc(S(=O)(=O)CC)c(N)cc1OC", "note": "(stereo not given)", "Potency": "inactive"},
      {"smiles": "CC(=O)Oc1cc2c(s1)CCN(C(C(=O)C1CC1)c1ccccc1F)C2", "note": "(stereo not given)", "Potency": "inactive"}
    ]}
  ]
}
